Experimental data: PubChem BioAssay (EPA / NIEHS)
Records with an inconclusive call do not appear. Calls of active or inactive are those of the source. How the source made its calls: active means hit-call score of the fitted dose curve at least 0.9, where 1 is the maximum; inconclusive means response in the unintended direction; inactive means score below 0.9.

The molecules below were run against Bile acid receptor (Homo sapiens) (UniProt Q96RI1) (assay: NVS_NR_hFXR_Antagonist: NovaScreen (NVS) Nuclear Receptor Binding Assay for human Farnesoid X Receptor Antagonism (FXR) (AID 2283350)).
Chain of Bile acid receptor (Homo sapiens) (Q96RI1 whole entry, looked up): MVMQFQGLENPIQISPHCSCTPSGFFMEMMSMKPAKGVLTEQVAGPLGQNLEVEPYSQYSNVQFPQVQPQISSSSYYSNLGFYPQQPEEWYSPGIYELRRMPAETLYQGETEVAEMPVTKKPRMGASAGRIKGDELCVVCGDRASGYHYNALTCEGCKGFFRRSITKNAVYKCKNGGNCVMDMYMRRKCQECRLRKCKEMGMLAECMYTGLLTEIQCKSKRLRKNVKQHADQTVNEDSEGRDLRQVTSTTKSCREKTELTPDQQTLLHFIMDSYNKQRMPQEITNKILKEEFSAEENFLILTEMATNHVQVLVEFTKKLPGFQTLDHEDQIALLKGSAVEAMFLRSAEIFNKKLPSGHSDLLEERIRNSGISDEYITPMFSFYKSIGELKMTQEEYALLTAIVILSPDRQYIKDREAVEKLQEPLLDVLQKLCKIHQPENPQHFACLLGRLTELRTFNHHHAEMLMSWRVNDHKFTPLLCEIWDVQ
Protocol: NVS_NR_hFXR_Antagonist is a biochemical, single-readout assay that uses extracted gene-proteins in a cell-free assay. Measurements were taken 1 hour after chemical dosing in a 384-well plate.NVS_NR_hFXR_Antagonist is one of one assay component(s) measured or calculated from the NVS_NR_hFXR_Antagonist assay. It is designed to make measurements of fluorescent resonance energy transfer, a form of binding reporter, as detected with fluorescent resonance energy transfer signals by Time-Resolved Fluorescence Resonance Energy Transfer (TR-FRET) technology.Data from the assay component NVS_NR_hFXR_Antagonist was analyzed into 1 assay endpoint. This assay endpoint, NVS_NR_hFXR_Antagonist, was analyzed in the positive analysis fitting direction relative to DMSO as the negative control and baseline of activity. Using a type of binding reporter, loss-of-signal activity can be used to understand changes in the binding as they relate to the gene NR1H4. Furthermore, this assay endpoint can be referred to as a primary readout, because the performed assay has only produced 1 assay endpoint. To generalize the intended target to other relatable targets, this assay endpoint is annotated to the nuclear receptor intended target family, where the subfamily is non-steroidal.
Binding assays used specific radioligands (tritiated, iodinated) with non-radioactive competitive displacement ligands in agonist or antagonist protocols (as indicated) and various reference compounds and inhibitors to titrate specific binding to receptors and transporters. Most enzyme assays (CYPs, kinases, phosphatases, proteases, HDACs) used recombinant protein and specific substrates (fluorescence mostly, some colorimetric and radioactive) and inhibitors, followed by a biochemical separation of substrate and product. All assays for the biochemical HTS were initially run in duplicate at a single concentration (10 uM for CYP450 assays and 25 uM for all others). […] Each assay was run with positive and negative controls, and concurrent controls on every plate. The follow-up (secondary) screen tested active chemical-pairs in concentration series, as well as a few additional assays not tested in the primary screen, some selected negative inactives, and several cases re-run in the concentration series for confirmatory purposes.

| SMILES | AC50 | outcome |
| --- | --- | --- |
| CC[C@H](C)C(=O)O[C@H]1C[C@@H](C)C=C2C=C[C@H](C)[C@H](CC[C@@H]3C[C@@H](O)CC(=O)O3)[C@H]21 | 31.5 µM (active) |  |
| CC(C)=CCC/C(C)=C\CO |  | inactive |
| COC(=O)c1c(Cl)c(Cl)c(C(=O)OC)c(Cl)c1Cl |  | inactive |

The molecules below were run against Estrogen receptor (Homo sapiens) (UniProt P03372) (assay: OT_ER_ERaERa_0480: Odyssey Thera (OT) 8-hour HEK293T Protein-Complementation Assay for Estrogen Receptor-alpha/-alpha Homodimer (AID 2283351);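 further: rise in fluorescence from reassembled reporter fragments on ERα LBD homodimer in nucleus or whole cell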).
Chain of Estrogen receptor (Homo sapiens) (P03372 whole entry, looked up, the tested form may be a part): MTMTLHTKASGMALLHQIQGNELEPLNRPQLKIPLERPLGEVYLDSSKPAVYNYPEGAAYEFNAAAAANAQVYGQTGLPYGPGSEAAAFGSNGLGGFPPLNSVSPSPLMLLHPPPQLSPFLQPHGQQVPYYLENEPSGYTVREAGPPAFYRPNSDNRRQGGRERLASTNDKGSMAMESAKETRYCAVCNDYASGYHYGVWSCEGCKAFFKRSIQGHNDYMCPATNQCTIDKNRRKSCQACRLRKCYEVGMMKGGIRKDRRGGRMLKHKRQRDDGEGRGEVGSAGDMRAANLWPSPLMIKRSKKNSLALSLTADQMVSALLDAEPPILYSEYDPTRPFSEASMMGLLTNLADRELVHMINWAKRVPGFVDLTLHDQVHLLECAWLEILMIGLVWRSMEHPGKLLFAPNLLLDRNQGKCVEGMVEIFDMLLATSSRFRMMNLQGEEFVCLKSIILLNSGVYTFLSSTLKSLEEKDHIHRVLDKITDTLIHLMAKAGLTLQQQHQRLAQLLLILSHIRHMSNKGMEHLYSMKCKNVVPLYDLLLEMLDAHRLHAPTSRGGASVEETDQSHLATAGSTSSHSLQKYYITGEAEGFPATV
Outline: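 Cells were treated for 8 hours, then imaged on a laser scanning plate cytometer. Complementation of reporter fragments fused to the human ERα ligand-binding domain (residues 310-547) in HEK293T gave fluorescence, and gain of signal over vehicle was fitted.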

| SMILES | outcome | AC50 |
| --- | --- | --- |
| O=C(O)c1cccc(Oc2ccccc2)c1 | inactive |  |
| CC(C)=CCCC(C)CCO (configuration not stated) | inactive |  |
| CC(C)=CCCC(C)=CC=O | inactive |  |
| Cc1ccc(N)cc1O | inactive |  |
| CC[C@H](C)C(=O)O[C@H]1C[C@@H](C)C=C2C=C[C@H](C)[C@H](CC[C@@H]3C[C@@H](O)CC(=O)O3)[C@H]21 | inactive |  |
| CC(C)CCO | inactive |  |
| C=CC(=C)CCC=C(C)C | inactive |  |
| COc1ccc2sc(C(=O)Nc3nnn[nH]3)c(OC(C)C)c2c1 | inactive |  |
| C=CCCCCCCCCC(=O)O | inactive |  |
| O=c1n(CC2CO2)c(=O)n(CC2CO2)c(=O)n1CC1CO1 (configuration not stated) | inactive |  |
| Cn1cnc([N+](=O)[O-])c1Sc1ncnc2nc[nH]c12 | inactive |  |
| O=C(NS(=O)(=O)/C=C/c1ccccc1)c1ccc(F)cc1Cl | inactive |  |
| COC(=O)c1c(Cl)c(Cl)c(C(=O)OC)c(Cl)c1Cl | inactive |  |
| Cn1c(=O)cc(Oc2ccc(F)cc2F)c2cnc(NCC(C)(C)O)nc21 |  | 24.4 µM (active) |
| CCCCCCCCO | inactive |  |
| CCCCC(CC)COC(=O)CCCCCCCCC(=O)OCC(CC)CCCC (configuration not stated) |  | 0.949 µM (active) |
| CCC(C)(C)C(=O)O[C@H]1C[C@@H](C)C=C2C=C[C@H](C)[C@H](CC[C@@H]3C[C@@H](O)CC(=O)O3)[C@H]21 | inactive |  |
| COC(=O)CC(=O)OC | inactive |  |
| Cc1ccc(S(=O)(=O)O)cc1C | inactive |  |

What follows are molecules tested against Estrogen receptor (Homo sapiens) + Estrogen receptor beta (Homo sapiens) (UniProt P03372+Q92731) (assay: OT_ER_ERaERb_0480: Odyssey Thera (OT) 8-hour HEK293T Protein-Complementation Assay for Estrogen Receptor-alpha/-beta Heterodimer (AID 2283352)).
Chain of Estrogen receptor (Homo sapiens) + Estrogen receptor beta (Homo sapiens) (P03372 whole entry, looked up): as the sequence (P03372 whole entry, looked up, the tested form may be a part) above
Chain of Estrogen receptor (Homo sapiens) + Estrogen receptor beta (Homo sapiens) (Q92731 whole entry, looked up): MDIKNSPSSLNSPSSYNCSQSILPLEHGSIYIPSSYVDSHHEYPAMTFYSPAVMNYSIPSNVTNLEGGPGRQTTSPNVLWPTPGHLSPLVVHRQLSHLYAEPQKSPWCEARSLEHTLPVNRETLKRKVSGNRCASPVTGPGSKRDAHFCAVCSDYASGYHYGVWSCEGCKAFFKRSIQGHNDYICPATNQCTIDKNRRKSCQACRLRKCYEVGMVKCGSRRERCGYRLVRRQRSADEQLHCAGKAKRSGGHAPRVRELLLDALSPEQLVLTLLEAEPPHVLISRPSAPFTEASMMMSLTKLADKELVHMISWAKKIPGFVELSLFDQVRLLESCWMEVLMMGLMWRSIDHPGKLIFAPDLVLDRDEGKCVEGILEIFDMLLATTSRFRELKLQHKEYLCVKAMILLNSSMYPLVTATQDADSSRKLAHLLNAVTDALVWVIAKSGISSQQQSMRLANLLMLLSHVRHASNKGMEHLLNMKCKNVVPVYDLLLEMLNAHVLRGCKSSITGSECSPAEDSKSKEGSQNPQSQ
Outline: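 Compound added to HEK293T cells carrying split-reporter-tagged ER-alpha and ER-beta LBDs, incubated 8 hours, then imaged by laser scanning cytometer. Signal rise in nucleus, or nucleus and cytoplasm, over vehicle was fitted in the positive direction.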

| SMILES | outcome |
| --- | --- |
| CC(C)=CCCC(C)=CC=O | inactive |
| Cc1ccc(N)cc1O | inactive |
| CC[C@H](C)C(=O)O[C@H]1C[C@@H](C)C=C2C=C[C@H](C)[C@H](CC[C@@H]3C[C@@H](O)CC(=O)O3)[C@H]21 | inactive |
| CC(C)CCO | inactive |
| C=CC(=C)CCC=C(C)C | inactive |
| COc1ccc2sc(C(=O)Nc3nnn[nH]3)c(OC(C)C)c2c1 | inactive |
| C=CCCCCCCCCC(=O)O | inactive |
| O=c1n(CC2CO2)c(=O)n(CC2CO2)c(=O)n1CC1CO1 (configuration not stated) | inactive |
| Cn1cnc([N+](=O)[O-])c1Sc1ncnc2nc[nH]c12 | inactive |
| O=C(NS(=O)(=O)/C=C/c1ccccc1)c1ccc(F)cc1Cl | inactive |
| COC(=O)c1c(Cl)c(Cl)c(C(=O)OC)c(Cl)c1Cl | inactive |
| Cn1c(=O)cc(Oc2ccc(F)cc2F)c2cnc(NCC(C)(C)O)nc21 | inactive |
| CCCCCCCCO | inactive |
| CCC(C)(C)C(=O)O[C@H]1C[C@@H](C)C=C2C=C[C@H](C)[C@H](CC[C@@H]3C[C@@H](O)CC(=O)O3)[C@H]21 | inactive |
| COC(=O)CC(=O)OC | inactive |
